The results in this text go back to PubChem BioAssay (EPA / NIEHS).

Records with an inconclusive call do not appear. Activity calls are given as the source filed them. Rule for the calls: active = hit-call score of the fitted dose curve at least 0.9, where 1 is the maximum; inconclusive = response in the unintended direction; inactive = score below 0.9.

For test [1], the target named is rat Thyrotropin Releasing Hormone Receptor (TRH), Trhr (gene 25570) (UniProt Q01717). Nature of the test: NVS_GPCR_rTRH: NovaScreen (NVS) G Protein-Coupled Receptor Assay for rat Thyrotropin Releasing Hormone Receptor (TRH) (AID 2283329).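 Note: hit means lower bound tracer signal versus DMSO baseline.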 An outline of the steps:
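Cell-free radioligand binding on rat forebrain membranes; bound tracer measured by filter-based scintillation counting 4 hours after dosing. Loss of signal versus DMSO baseline indicates displacement; primary screen at 25 uM in duplicate, actives then run in concentration series.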

The target of test [2] is rat Vasopressin 1 Receptor (V1), Avpr1a (gene 25107) (UniProt P30560). Nature of the test: NVS_GPCR_rV1: NovaScreen (NVS) G Protein-Coupled Receptor Assay for rat Vasopressin 1 Receptor (V1) (AID 2283316). An outline of the steps: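 Concentration-response up to 50 uM for chemicals passing a threshold such as 30% inhibition in an initial duplicate 25 uM screen. Displacement of radioligand from rat liver membranes measured after 1.5 h by filtration and scintillation.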
Sequence of rat Vasopressin 1 Receptor (V1), Avpr1a (gene 25107) (P30560 whole entry, looked up): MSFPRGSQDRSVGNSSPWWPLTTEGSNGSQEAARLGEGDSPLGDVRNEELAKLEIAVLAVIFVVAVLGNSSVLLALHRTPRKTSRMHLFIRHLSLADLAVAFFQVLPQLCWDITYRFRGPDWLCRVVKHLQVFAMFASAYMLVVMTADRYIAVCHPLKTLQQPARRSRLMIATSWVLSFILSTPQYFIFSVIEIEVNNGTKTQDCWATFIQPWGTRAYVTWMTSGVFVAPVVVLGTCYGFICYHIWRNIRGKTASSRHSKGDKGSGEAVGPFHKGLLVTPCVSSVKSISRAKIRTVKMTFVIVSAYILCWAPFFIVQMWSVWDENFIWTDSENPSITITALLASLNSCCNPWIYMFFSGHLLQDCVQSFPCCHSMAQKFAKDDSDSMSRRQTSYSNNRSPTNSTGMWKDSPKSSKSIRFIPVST

In test [3] the target is Sodium channel protein type 1 subunit alpha (Rattus norvegicus) (UniProt P04774). Put plainly: NVS_IC_rNaCh_site2: NovaScreen (NVS) Ion Channel Assay for rat Sodium Channel, Site 2 (NaCh) (AID 2283322).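 Note: hit means loss of radioligand binding signal relative to DMSO so AC50 marks displacement.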 Summed up: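 Initial duplicate single-point testing at 25 uM, followed by concentration-response runs for actives. Binding of radioligand to rat forebrain membranes quantified after 1 h via filter-based radiodetection.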

For test [4], the target named is rat Gamma-Aminobutyric Acid Type A Receptor, Non-Selective (GABAR-NonSelective), Gabra1 (gene 29705) (UniProt P62813). Nature of the test: NVS_LGIC_rGABAR_NonSelective: NovaScreen (NVS) Ligand-Gated Ion Channel Assay for rat Gamma-Aminobutyric Acid Type A Receptor, Non-Selective (GABAR-NonSelective) (AID 2283326). An outline of the steps: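 Compounds were first screened in duplicate at 25 uM, with actives run as singleton concentration series (max 50 uM). Binding of a radioligand to rat whole-brain GABA-A preparation was measured by filtration and scintillation counting after 1 h, DMSO baseline.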
Sequence of rat Gamma-Aminobutyric Acid Type A Receptor, Non-Selective (GABAR-NonSelective), Gabra1 (gene 29705) (P62813 whole entry, looked up): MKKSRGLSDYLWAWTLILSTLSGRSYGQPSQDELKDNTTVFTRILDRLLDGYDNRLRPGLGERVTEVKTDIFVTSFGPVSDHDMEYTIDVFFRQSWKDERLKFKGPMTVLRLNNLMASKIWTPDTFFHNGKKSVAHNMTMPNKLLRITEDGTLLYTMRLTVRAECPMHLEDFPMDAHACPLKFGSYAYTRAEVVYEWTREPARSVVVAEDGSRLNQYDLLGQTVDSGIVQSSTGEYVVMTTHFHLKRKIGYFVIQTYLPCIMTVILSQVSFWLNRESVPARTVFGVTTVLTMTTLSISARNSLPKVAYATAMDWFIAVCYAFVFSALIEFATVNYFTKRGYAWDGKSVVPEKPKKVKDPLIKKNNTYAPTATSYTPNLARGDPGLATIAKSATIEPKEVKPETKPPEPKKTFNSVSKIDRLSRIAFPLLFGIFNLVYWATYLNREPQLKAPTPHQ

Test [5] deals with human Constitutive Androstane Receptor (CAR), NR1I3 (gene 9970) (UniProt Q14994). Nature of the test: NVS_NR_hCAR_Agonist: NovaScreen (NVS) Nuclear Receptor Binding Assay for human Constitutive Androstane Receptor Agonism (CAR) (AID 2283328). An outline of the steps:
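Actives from a 25 uM duplicate screen were retested in singleton concentration series to 50 uM max. Biochemical TR-FRET assay on extracted CAR protein measured 1 h post-dose, with signal increase over DMSO control.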

The target of test [6] is bovine Gamma-Aminobutyric Acid Type A Receptor BDZ, alpha 1 site (GABARa1), GABRA1 (gene 780973) (UniProt P08219). Put plainly: NVS_LGIC_bGABARa1: NovaScreen (NVS) Ligand-Gated Ion Channel Assay for bovine Gamma-Aminobutyric Acid Type A Receptor BDZ, alpha 1 site (GABARa1) (AID 2283321). An outline of the steps: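 Bovine cortex membrane preparation, benzodiazepine site on GABA-A alpha1; specific radioligand displacement read after 0.75 h by filtration and scintillation. Screen at 25 uM, then singleton titrations up to 50 uM; DMSO baseline.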
Sequence of bovine Gamma-Aminobutyric Acid Type A Receptor BDZ, alpha 1 site (GABARa1), GABRA1 (gene 780973) (P08219 whole entry, looked up): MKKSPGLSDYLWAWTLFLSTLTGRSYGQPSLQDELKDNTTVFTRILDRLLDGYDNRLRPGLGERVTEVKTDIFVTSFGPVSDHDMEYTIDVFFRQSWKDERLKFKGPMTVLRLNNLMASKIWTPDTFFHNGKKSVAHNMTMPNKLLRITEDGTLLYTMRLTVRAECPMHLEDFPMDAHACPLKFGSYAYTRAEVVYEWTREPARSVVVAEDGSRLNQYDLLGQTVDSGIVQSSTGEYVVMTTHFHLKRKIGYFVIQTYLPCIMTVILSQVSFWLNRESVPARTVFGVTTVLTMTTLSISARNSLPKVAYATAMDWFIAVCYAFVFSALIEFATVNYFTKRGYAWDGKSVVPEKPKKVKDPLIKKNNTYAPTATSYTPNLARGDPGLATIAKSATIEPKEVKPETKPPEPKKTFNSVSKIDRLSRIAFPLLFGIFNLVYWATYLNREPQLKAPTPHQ

The nature of test [7]: NVS_IC_rCaDHPRCh_L: NovaScreen (NVS) Ion Channel Assay for rat Calcium Channel, Type L, Dihydropyridine Site (CaDHPRCh_L) (AID 2283320). An outline of the steps: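 Rat cortex membrane preparation; dihydropyridine-site radioligand displacement read 1 h post-dose by filtration and scintillation. Primary single-point screen 25 uM in duplicate, then concentration series to 50 uM maximum; DMSO as negative control.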

Test [8] concerns the target rat Glutamate Metabotropic Receptor 5 (MGluR5), Grm5 (gene 24418) (UniProt P31424). Nature of the test: NVS_GPCR_rmMGluR5: NovaScreen (NVS) G Protein-Coupled Receptor Assay for rat Glutamate Metabotropic Receptor 5 (MGluR5) (AID 2283307). An outline of the steps:
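Compounds first screened in duplicate at 25 uM, then in concentration series up to 50 uM if over threshold. Radioligand displacement on rat whole-brain membranes, filtration and scintillation counting after 1.5 h; binding loss relative to DMSO.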

Test [9] concerns the target rat Neurotensin Receptor (NTS), Ntsr1 (gene 366274) (UniProt P20789). Put plainly: NVS_GPCR_rNTS: NovaScreen (NVS) G Protein-Coupled Receptor Assay for rat Neurotensin Receptor (NTS) (AID 2283308). Summed up: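 Single-point duplicates at 25 uM, then concentration series to 50 uM max for hits, measured radioligand displacement on rat forebrain membrane preparations. Bound label counted by filtration scintillation at 1 h; signal loss relative to DMSO fitted.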

Test [10] addresses rat Neurokinin-3 Receptor (NK3), Tacr3 (gene 24808) (UniProt P16177). Put plainly: NVS_GPCR_rNK3: NovaScreen (NVS) G Protein-Coupled Receptor Assay for rat Neurokinin-3 Receptor (NK3) (AID 2283310). An outline of the steps:
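Filter-based radioligand displacement on rat cortex membrane preparations, read by scintillation 2 h post-dose. Chemicals first tested in duplicate at 25 uM; actives followed up in concentration series with a 50 uM maximum.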

For test [11], the target named is rat Opioid Receptor, Non-selective Sodium (Na+) Binding, Oprm1 (gene 25601) (UniProt P33535). Nature of the test: NVS_GPCR_rOpiate_NonSelectiveNa: NovaScreen (NVS) G Protein-Coupled Receptor Assay for rat Opioid Receptor, Non-selective Sodium (Na+) Binding (AID 2283311). An outline of the steps: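 Filtration radioligand binding on rat forebrain membrane preparations, read 1.5 h after dosing. Single-concentration 25 µM primary screen in duplicate, followed by singleton concentration series to 50 µM max for actives; DMSO baseline.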

The target in test [12] is rat Somatostatin Receptor (SST), Sstr1 (gene 25033) (UniProt P28646). Put plainly: NVS_GPCR_rSST: NovaScreen (NVS) G Protein-Coupled Receptor Assay for rat Somatostatin Receptor (SST) (AID 2283314). An outline of the steps: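 Single-concentration duplicate screen (25 uM), then concentration-response up to 50 uM for chemicals passing a threshold such as 30% inhibition. Membranes came from rat forebrain. Binding was measured 1 h post-dose by filter radiodetection and scintillation, relative to DMSO.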
Sequence of rat Somatostatin Receptor (SST), Sstr1 (gene 25033) (P28646 whole entry, looked up): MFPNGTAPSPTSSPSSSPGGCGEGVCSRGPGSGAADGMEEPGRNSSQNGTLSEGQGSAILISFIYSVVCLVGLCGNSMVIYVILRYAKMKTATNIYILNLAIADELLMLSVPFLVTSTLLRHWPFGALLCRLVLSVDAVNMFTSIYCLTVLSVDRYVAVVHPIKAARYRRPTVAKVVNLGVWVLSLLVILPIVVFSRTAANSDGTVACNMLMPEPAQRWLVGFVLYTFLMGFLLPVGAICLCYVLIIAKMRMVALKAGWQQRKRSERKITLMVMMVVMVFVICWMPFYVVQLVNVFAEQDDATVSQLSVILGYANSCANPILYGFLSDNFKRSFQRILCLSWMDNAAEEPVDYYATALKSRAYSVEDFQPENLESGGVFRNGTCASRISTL

For test [13], the target named is rat Opioid Receptor, Non-selective Binding, Oprm1 (gene 25601) (UniProt P33535). Nature of the test: NVS_GPCR_rOpiate_NonSelective: NovaScreen (NVS) G Protein-Coupled Receptor Assay for rat Opioid Receptor, Non-selective Binding (AID 2283318). Summed up:
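Filter-based radioligand displacement using rat forebrain membrane preparations, measured 1.5 h post-dosing. Single-concentration duplicate screen at 25 uM, follow-up in concentration series; activity taken as signal loss relative to DMSO.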

A further test deals with NCBI gene 24521. Put plainly: NVS_IC_rKATPCh: NovaScreen (NVS) Ion Channel Assay for rat Potassium Channel, ATP-Sensitive (KATPCh) (AID 2283319). An outline of the steps:
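Primary duplicate screen at 25 uM, then singleton concentration series to 50 uM maximum, in a rat cortex membrane radioligand displacement assay. Binding measured by filtration and scintillation 2 h post-dose; DMSO baseline.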

Test [14] has as its target rat Glutamate, AMPA Site (AMPA), Gria1 (gene 50592) (UniProt P19490). Put plainly: NVS_LGIC_rAMPA: NovaScreen (NVS) Ligand-Gated Ion Channel Assay for rat Glutamate, AMPA Site (AMPA) (AID 2283324). An outline of the steps:
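Screening at 25 uM in duplicate preceded concentration series reaching 50 uM for qualifying compounds. Radioligand displacement on rat forebrain membranes, 1 h, filter-based scintillation readout; reduced binding relative to DMSO.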

Sequence of rat Thyrotropin Releasing Hormone Receptor (TRH), Trhr (gene 25570) (Q01717 whole entry, looked up): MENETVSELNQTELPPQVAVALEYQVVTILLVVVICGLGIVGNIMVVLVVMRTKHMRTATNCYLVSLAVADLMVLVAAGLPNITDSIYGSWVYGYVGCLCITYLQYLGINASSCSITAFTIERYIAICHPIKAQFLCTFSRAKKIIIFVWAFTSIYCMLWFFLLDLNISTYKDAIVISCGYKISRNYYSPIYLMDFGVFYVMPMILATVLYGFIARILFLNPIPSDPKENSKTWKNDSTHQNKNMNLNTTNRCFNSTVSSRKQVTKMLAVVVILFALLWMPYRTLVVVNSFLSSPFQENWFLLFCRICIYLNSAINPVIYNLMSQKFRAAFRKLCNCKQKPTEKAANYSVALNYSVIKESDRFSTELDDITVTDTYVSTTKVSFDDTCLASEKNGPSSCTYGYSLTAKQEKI
Sequence of human Constitutive Androstane Receptor (CAR), NR1I3 (gene 9970) (Q14994 whole entry, looked up): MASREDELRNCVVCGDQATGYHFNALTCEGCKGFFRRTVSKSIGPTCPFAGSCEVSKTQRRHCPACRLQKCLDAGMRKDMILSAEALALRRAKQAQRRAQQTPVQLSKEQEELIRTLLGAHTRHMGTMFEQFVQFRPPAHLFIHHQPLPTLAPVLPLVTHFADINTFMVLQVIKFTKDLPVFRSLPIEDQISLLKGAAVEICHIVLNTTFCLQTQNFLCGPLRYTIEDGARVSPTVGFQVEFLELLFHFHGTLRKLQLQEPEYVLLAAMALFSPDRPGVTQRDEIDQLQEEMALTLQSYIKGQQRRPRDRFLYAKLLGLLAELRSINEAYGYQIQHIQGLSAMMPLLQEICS
Sequence of rat Glutamate, AMPA Site (AMPA), Gria1 (gene 50592) (P19490 whole entry, looked up): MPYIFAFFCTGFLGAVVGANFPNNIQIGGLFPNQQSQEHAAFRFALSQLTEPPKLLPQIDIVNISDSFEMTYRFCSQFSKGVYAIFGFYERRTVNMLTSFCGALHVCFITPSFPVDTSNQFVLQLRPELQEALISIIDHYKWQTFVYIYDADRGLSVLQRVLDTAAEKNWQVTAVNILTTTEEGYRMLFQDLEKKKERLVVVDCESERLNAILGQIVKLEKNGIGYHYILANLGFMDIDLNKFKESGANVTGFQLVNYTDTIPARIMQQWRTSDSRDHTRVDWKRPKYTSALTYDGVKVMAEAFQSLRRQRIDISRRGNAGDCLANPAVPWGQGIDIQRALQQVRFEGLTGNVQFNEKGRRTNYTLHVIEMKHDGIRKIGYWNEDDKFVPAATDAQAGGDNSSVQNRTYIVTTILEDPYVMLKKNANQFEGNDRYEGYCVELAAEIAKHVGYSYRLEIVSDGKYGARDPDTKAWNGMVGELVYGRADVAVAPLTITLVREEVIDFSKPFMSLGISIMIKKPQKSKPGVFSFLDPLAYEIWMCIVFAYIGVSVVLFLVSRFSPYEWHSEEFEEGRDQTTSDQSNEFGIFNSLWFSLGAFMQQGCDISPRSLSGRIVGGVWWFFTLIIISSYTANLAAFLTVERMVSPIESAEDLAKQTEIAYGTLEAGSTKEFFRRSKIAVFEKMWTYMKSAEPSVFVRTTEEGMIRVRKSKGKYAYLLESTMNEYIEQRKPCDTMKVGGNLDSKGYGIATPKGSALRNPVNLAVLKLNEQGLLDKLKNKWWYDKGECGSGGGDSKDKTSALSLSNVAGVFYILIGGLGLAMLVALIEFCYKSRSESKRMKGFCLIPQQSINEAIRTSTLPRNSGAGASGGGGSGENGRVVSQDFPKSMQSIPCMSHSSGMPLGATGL
Sequence of rat Glutamate Metabotropic Receptor 5 (MGluR5), Grm5 (gene 24418) (P31424 whole entry, looked up): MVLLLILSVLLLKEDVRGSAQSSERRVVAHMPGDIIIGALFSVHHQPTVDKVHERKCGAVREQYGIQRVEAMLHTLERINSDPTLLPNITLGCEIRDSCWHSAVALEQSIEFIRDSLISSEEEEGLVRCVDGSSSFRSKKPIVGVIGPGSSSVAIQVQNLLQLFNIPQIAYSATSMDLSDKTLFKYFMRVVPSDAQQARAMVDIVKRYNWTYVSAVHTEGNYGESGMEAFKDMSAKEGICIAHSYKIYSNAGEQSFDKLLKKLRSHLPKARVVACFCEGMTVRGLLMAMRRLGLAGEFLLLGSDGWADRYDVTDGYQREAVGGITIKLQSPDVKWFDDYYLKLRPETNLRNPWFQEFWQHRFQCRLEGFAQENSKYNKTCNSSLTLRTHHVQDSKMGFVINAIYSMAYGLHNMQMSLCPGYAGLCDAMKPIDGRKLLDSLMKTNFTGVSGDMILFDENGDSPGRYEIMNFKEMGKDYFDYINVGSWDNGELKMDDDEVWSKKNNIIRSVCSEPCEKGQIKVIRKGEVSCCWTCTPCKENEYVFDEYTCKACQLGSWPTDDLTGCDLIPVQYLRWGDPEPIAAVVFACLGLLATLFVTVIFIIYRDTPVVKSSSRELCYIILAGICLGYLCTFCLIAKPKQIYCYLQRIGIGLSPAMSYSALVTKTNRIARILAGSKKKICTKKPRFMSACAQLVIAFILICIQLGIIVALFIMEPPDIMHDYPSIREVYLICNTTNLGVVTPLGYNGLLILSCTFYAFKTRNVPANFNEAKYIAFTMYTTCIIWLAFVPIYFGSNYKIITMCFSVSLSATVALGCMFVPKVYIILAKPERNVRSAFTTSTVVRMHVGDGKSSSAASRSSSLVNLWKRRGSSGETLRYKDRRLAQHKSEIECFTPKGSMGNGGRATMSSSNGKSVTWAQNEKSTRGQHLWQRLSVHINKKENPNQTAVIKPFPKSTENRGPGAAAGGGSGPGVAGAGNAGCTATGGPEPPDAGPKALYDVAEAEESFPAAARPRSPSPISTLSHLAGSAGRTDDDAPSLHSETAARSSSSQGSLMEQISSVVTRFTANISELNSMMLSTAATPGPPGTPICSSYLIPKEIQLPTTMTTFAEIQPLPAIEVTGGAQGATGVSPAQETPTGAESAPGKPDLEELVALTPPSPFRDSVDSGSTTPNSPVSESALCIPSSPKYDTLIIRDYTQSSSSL
Sequence of rat Neurotensin Receptor (NTS), Ntsr1 (gene 366274) (P20789 whole entry, looked up): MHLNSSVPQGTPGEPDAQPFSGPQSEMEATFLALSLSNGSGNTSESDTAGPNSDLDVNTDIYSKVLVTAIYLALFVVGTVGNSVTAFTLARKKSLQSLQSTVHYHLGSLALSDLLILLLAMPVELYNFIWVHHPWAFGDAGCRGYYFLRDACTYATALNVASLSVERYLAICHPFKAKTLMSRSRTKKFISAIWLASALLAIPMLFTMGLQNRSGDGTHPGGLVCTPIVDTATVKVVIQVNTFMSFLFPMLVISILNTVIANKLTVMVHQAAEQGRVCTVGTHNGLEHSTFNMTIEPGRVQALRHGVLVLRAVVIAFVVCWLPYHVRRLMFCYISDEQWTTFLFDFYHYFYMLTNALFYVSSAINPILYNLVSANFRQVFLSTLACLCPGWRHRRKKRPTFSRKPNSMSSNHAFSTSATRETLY

With `CC(C)C1CCC(Cc2ccc(Cl)cc2)C1(O)Cn1cncn1` (stereo not drawn), the outcome in test [1] was inactive. Take `O=C(O)C(F)(F)C(F)(F)C(F)(F)C(F)(F)C(F)(F)C(F)(F)F`: in test [2], the AC50 was 39.2 µM (active). In the case of `N#CCc1ccc(Cl)cc1`, the molecule was called inactive in test [3]. On the same count and under the same terms, for `O=C(Cl)c1ccc(Cl)cc1` the value was “inactive”.

In the case of `CCOP(=S)(OCC)Oc1nc(Cl)c(Cl)cc1Cl`, the AC50 in [4] is 9.12 µM (active). The call in [5] was inactive. Turning to `COC(=O)c1sccc1S(=O)(=O)NC(=O)Nc1nc(C)nc(OC)n1`, the result in [1] was inactive. `Cc1ccccc1C(=O)Nc1cccc(OC(C)C)c1`: the call in test [1] was inactive. In the case of `O=C1C2(Cl)C3(Cl)C4(Cl)C(Cl)(Cl)C5(Cl)C3(Cl)C1(Cl)C5(Cl)C24Cl` (stereo not drawn), the molecule was classed as inactive in test [5].

In the case of `Clc1nc(Cl)nc(Cl)n1`, in test [1], the molecule was classed as inactive. Consider `CCCCCCCCC(=O)NCc1ccc(O)c(OC)c1`, for which, in test [3], the concentration at half-maximal activity (AC50) was 1.55 µM (active). Still for that read-out and setting: then `CCC(=O)C(CC(C)N(C)C)(c1ccccc1)c1ccccc1` (stereo not drawn), with 1.97 µM (active). Turning to `Cl/C=C/Cl`, the outcome in test [1] was inactive.

For the molecule `O=C(O)C(Cl)(Cl)Cl`, the AC50 in [2] is 1.6 µM (active). Regarding `Cn1sc(Cl)cc1=O`, the result in [6] was inactive. Consider `CC(C)(C)CC(C)(C)c1ccc(O)cc1`, for which the molecule was called inactive in [3]. As to `C1CCC(NC2CCCCC2)CC1`, the molecule was called inactive in [1]. Same read-out and setting: then `ClCC(Cl)CCl`, with “inactive”. As for `Oc1cccc2cccnc12`, the result in [7] and in test [1] was inactive.

Consider `C[C@H]1CCCC(=O)CCC/C=C/c2cc(O)cc(O)c2C(=O)O1`, for which, in [1], the call was inactive. As for `O=[N+]([O-])c1ccc(O)c([N+](=O)[O-])c1`, the molecule was classed as inactive in test [1]. Consider `C=C(C)C(=O)[O][Sn]([CH2]CCC)([CH2]CCC)[CH2]CCC`, for which the AC50 in test [8] is 18.1 µM (active); in test [10] it was 1.4 µM (active); in test [11], 8.6 µM (active); in test [12] it was 12.8 µM (active); in [13], 4.13 µM (active); in test [7], 12.3 µM (active). The half-maximal activity concentration (AC50) in [3] is 25 µM (active); in [14], 25 µM (active); in test [1], 20.3 µM (active). For the same molecule, the outcome (in [9]; with NCBI gene 24521) was inactive.

In general, AC50 refers to the concentration at which the activity in the assay is half-maximal.
